What all share (test): HT-SELEX; high values mean tight binding
What all share (conditions): protein: recombinant; vector His6-GST; dsDNA, one strand shown

Assay [1] deals with T1, SALL4 ZFC4 WT (HT-SELEX) (Mus musculus, UniProt Q8BX22 870-940).
T1 sequence: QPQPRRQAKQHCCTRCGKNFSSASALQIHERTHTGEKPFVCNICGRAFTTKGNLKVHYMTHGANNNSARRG
A digest of the protocol:
(§1)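 DNA from a random library (1.5 µg in the first cycle, 200 ng afterwards) was incubated with purified recombinant mouse SALL4 zinc finger cluster 4, residues 870–940 (1 µg), for 10 min at room temperature in 100 µl buffer: 10 mM Tris–HCl pH 7.5, 50 mM NaCl, poly(dI-dC), DTT. Bound complexes were pulled down on Ni2+ beads, washed and PCR-amplified, and the selection was repeated for up to 6 cycles in triplicate. MiSeq reads were scanned for 6-mers, and binding signal is each canonical k-mer's read fraction as fold change over the initial random library.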

Assay [2] deals with T2, SALL4 ZFC4 R900W (HT-SELEX) (Mus musculus, UniProt Q8BX22 870-940, R900W).
T2 sequence: T1 sequence with R31W
The method in brief: as §1

Assay [3] addresses T3, SALL4 ZFC4 G921D (HT-SELEX) (Mus musculus, UniProt Q8BX22 870-940, G921D).
T3 sequence: T1 sequence with G52D
The method in brief: as §1

Substitutions are numbered along the chain they refer to.

On to CTACAA, for which the values for the binding signal in assay [1], in assay [2] and in assay [3] were 1.17 ± 0.0183 fold-change vs cycle 0, 1.29 ± 0.0465 fold-change vs cycle 0 and 1.24 ± 0.0556 fold-change vs cycle 0, respectively.
For CAGTTA, in that order: 1.43 ± 0.0431 fold-change vs cycle 0, 1.46 ± 0.0224 fold-change vs cycle 0 and 1.36 ± 0.0634 fold-change vs cycle 0.
In the case of TCAAAA, the binding signal in assay [1] came out at 1.67 ± 0.118 fold-change vs cycle 0; in assay [2], 1.58 ± 0.0814 fold-change vs cycle 0; in assay [3] it was 1.5 ± 0.116 fold-change vs cycle 0.
Regarding ACTAGT, the figures for the binding signal in assay [1], in assay [2] and in assay [3] were 1.33 ± 0.0473 fold-change vs cycle 0, 1.52 ± 0.0779 fold-change vs cycle 0 and 1.37 ± 0.106 fold-change vs cycle 0, respectively.
For ACAATA, in that order: 2.09 ± 0.146 fold-change vs cycle 0, 1.92 ± 0.0865 fold-change vs cycle 0 and 1.71 ± 0.156 fold-change vs cycle 0.
Take AACCGG: the values for the binding signal in assay [1], in assay [2] and in assay [3] were 0.336 ± 0.0219 fold-change vs cycle 0, 0.391 ± 0.0169 fold-change vs cycle 0 and 0.498 ± 0.0509 fold-change vs cycle 0, respectively.
For GATTAC, in that order: 1.43 ± 0.106 fold-change vs cycle 0, 1.54 ± 0.0979 fold-change vs cycle 0 and 1.45 ± 0.0912 fold-change vs cycle 0.
Regarding AACATG, the results for the binding signal in assay [1], in assay [2] and in assay [3] were 1.25 ± 0.0212 fold-change vs cycle 0, 1.38 ± 0.0255 fold-change vs cycle 0 and 1.32 ± 0.0877 fold-change vs cycle 0, respectively.
Take ACCCAT: the results for the binding signal in assay [1], in assay [2] and in assay [3] were 0.847 ± 0.0456 fold-change vs cycle 0, 0.916 ± 0.0414 fold-change vs cycle 0 and 0.954 ± 0.0193 fold-change vs cycle 0, respectively.
For TGGGAA, in that order: 0.795 ± 0.0577 fold-change vs cycle 0, 0.859 ± 0.0429 fold-change vs cycle 0 and 0.877 ± 0.0259 fold-change vs cycle 0.
As to ATGTGA, the binding signal amounted to 1.31 ± 0.0395 fold-change vs cycle 0 in assay [1], 1.44 ± 0.0647 fold-change vs cycle 0 in assay [2] and 1.39 ± 0.0509 fold-change vs cycle 0 in assay [3].
For CTTGGA, in that order: 0.806 ± 0.0506 fold-change vs cycle 0, 0.948 ± 0.0291 fold-change vs cycle 0 and 0.984 ± 0.0463 fold-change vs cycle 0.
For AAAAAT, in that order: 3.83 ± 0.465 fold-change vs cycle 0, 2.16 ± 0.197 fold-change vs cycle 0 and 1.9 ± 0.223 fold-change vs cycle 0.
For AGAATC, the binding signal in assay [1] was found to be 1.3 ± 0.1 fold-change vs cycle 0; in assay [2] it was 1.47 ± 0.0816 fold-change vs cycle 0; in assay [3], 1.41 ± 0.128 fold-change vs cycle 0.
For the sequence TCATGA, the binding signal was 1.45 ± 0.0979 fold-change vs cycle 0 in assay [1], 1.54 ± 0.0952 fold-change vs cycle 0 in assay [2] and 1.49 ± 0.115 fold-change vs cycle 0 in assay [3].
For ATTGGG, in that order: 0.725 ± 0.0369 fold-change vs cycle 0, 0.818 ± 0.0162 fold-change vs cycle 0 and 0.856 ± 0.0353 fold-change vs cycle 0.
For AATGTG, the binding signal was 1.15 ± 0.0171 fold-change vs cycle 0 in assay [1], 1.23 ± 0.0476 fold-change vs cycle 0 in assay [2] and 1.25 ± 0.0281 fold-change vs cycle 0 in assay [3].
For CAGTGC, in that order: 0.318 ± 0.0186 fold-change vs cycle 0, 0.355 ± 0.00797 fold-change vs cycle 0 and 0.491 ± 0.0442 fold-change vs cycle 0.
For ACTTAT, in that order: 2.49 ± 0.156 fold-change vs cycle 0, 2.19 ± 0.135 fold-change vs cycle 0 and 1.9 ± 0.197 fold-change vs cycle 0.
For ATAATA, in that order: 4.87 ± 0.591 fold-change vs cycle 0, 2.66 ± 0.215 fold-change vs cycle 0 and 2.24 ± 0.293 fold-change vs cycle 0.
As for CGAGTC, the results for the binding signal in assay [1], in assay [2] and in assay [3] were 0.379 ± 0.0123 fold-change vs cycle 0, 0.4362 ± 0.00406 fold-change vs cycle 0 and 0.578 ± 0.0547 fold-change vs cycle 0, respectively.
For the sequence GAGAGC, the binding signal is 0.363 ± 0.00861 fold-change vs cycle 0 in assay [1], 0.422 ± 0.0138 fold-change vs cycle 0 in assay [2] and 0.588 ± 0.0466 fold-change vs cycle 0 in assay [3].
Take CTATCC: the binding signal came to 0.843 ± 0.0485 fold-change vs cycle 0 in assay [1], 0.98 ± 0.0213 fold-change vs cycle 0 in assay [2] and 0.977 ± 0.0393 fold-change vs cycle 0 in assay [3].
For ATGAAC, in that order: 1.5 ± 0.0592 fold-change vs cycle 0, 1.55 ± 0.0999 fold-change vs cycle 0 and 1.47 ± 0.0678 fold-change vs cycle 0.
For AGGAAA, in that order: 1.31 ± 0.0867 fold-change vs cycle 0, 1.43 ± 0.085 fold-change vs cycle 0 and 1.35 ± 0.118 fold-change vs cycle 0.
For ACTCAT, in that order: 1.52 ± 0.0846 fold-change vs cycle 0, 1.54 ± 0.0355 fold-change vs cycle 0 and 1.47 ± 0.11 fold-change vs cycle 0.
Take AGCACA: the binding signal in assay [1] is 0.64 ± 0.039 fold-change vs cycle 0; in assay [2], 0.77 ± 0.0406 fold-change vs cycle 0; in assay [3] it was 0.894 ± 0.0466 fold-change vs cycle 0.
As for CAAACA, the binding signal in assay [1] stood at 1.04 ± 0.0367 fold-change vs cycle 0; in assay [2] it was 1.17 ± 0.0357 fold-change vs cycle 0; in assay [3] it was 1.18 ± 0.0394 fold-change vs cycle 0.
For CACAAA, in that order: 0.978 ± 0.0432 fold-change vs cycle 0, 1.1 ± 0.0594 fold-change vs cycle 0 and 1.09 ± 0.0653 fold-change vs cycle 0.
GGACTA: the binding signal in assay [1] stood at 0.732 ± 0.0464 fold-change vs cycle 0; in assay [2] it was 0.855 ± 0.0609 fold-change vs cycle 0; in assay [3], 0.897 ± 0.0585 fold-change vs cycle 0.

These data come from publication PMC9838217, “Structure of SALL4 zinc finger domain reveals link between AT-rich DNA binding and Okihiro syndrome”.
